Laboratory results published in PubChem BioAssay AID652042 (Broad Institute, 2013).
In all, about 1,100 compounds went through this assay and about 350 (32%) were called active. How the calls were made is not given here. These entries were drawn from the full list. Results with a measured potency or affinity are listed apart.

assay: CEM21 lymphoblast cell cytotoxicity, dose response, cytotoxicity control for viral fusion inhibitor project, CellTiter-Glo luminescence, cherry-picked (AID 652042); details: CEM21 cells viability, CellTiter-Glo ATP luminescence, 24 h; series mostly up to 35 µM

Question: With `COc1ccc(NC(=O)Nc2ccc3c(c2)CC(=O)N([C@@H](C)CO)C[C@H](C)[C@H](CN(C)S(=O)(=O)c2cccs2)O3)cc1` as the compound, how does the activity change, negative = cytotoxicity read?
Answer: inactive

Question: With `C[C@H](CO)N1C[C@H](C)[C@H](CN(C)CC2CC2)Oc2ccc(NC(=O)Nc3ccc4c(c3)OCO4)cc2CC1=O` as the compound, how does the activity change, negative = cytotoxicity read?
Answer: inactive

Question: For `COc1ccc(CN(C)C[C@@H]2Oc3ccc(NC(=O)Nc4ccc(OC)cc4)cc3C(=O)N([C@H](C)CO)C[C@@H]2C)cc1`, which activity change, negative = cytotoxicity is on record?
Answer: inactive

Question: For `C[C@H](CO)N1C[C@H](C)[C@H](CN(C)S(=O)(=O)c2ccc(Cl)cc2)Oc2ccc(NC(=O)Nc3ccc4c(c3)OCO4)cc2C1=O`, which activity change, negative = cytotoxicity is on record?
Answer: inactive

Question: Which activity change, negative = cytotoxicity does the source give for `COc1ccc(S(=O)(=O)Nc2ccc3c(c2)CC(=O)N([C@H](C)CO)C[C@H](C)[C@H](CN(C)S(=O)(=O)c2ccc(F)cc2)O3)cc1` here?
Answer: inactive

Question: For `C[C@H](CO)N1C[C@H](C)[C@H](CN(C)S(=O)(=O)c2ccccc2)Oc2ccc(NC(=O)Nc3ccccc3)cc2CC1=O`, which activity change, negative = cytotoxicity is on record?
Answer: inactive

Question: With `C[C@H]1CN([C@@H](C)CO)C(=O)c2cc(NC(=O)Nc3ccc4c(c3)OCO4)ccc2O[C@H]1CN(C)S(=O)(=O)c1ccc(F)cc1` as the compound, how does the activity change, negative = cytotoxicity read?
Answer: inactive

Question: With `CC(C)NC(=O)Nc1ccc2c(c1)CC(=O)N([C@H](C)CO)C[C@H](C)[C@H](CN(C)S(=O)(=O)c1cccs1)O2` as the compound, how does the activity change, negative = cytotoxicity read?
Answer: inactive

Question: With `COc1ccc(Cl)cc1CC1(C)C(=O)Nc2ccc(S(=O)(=O)NC3CCCCC3)cc21` (centres undefined) as the compound, how does the activity change, negative = cytotoxicity read?
Answer: inactive

Question: For `O=C(c1ccccc1)N1CCC(c2nc(-c3ccc(S(=O)(=O)NCC4CCCO4)cc3)no2)CC1` (centres undefined), which activity change, negative = cytotoxicity is on record?
Answer: inactive

Question: With `CC1CCN(C(=O)c2ncn3c2C(=O)N[C@H](C)C3)CC1` as the compound, how does the activity change, negative = cytotoxicity read?
Answer: inactive

Question: With `Cc1nc2ncnn2c(N2CCCC(C(=O)Nc3ccc4c(c3)CCC4)C2)c1C` (centres undefined) as the compound, how does the activity change, negative = cytotoxicity read?
Answer: inactive

Question: Which activity change, negative = cytotoxicity does the source give for `O=C(Nc1ccc2c(c1)CCC2)C1CCN(c2c3c(nc4ncnn24)CCC3)CC1` here?
Answer: inactive

Question: With `Oc1ccc(CNc2ccccc2F)c2cccnc12` as the compound, how does the activity change, negative = cytotoxicity read?
Answer: inactive

Question: With `N#C/C(=N\Nc1ccc(Cl)cc1)C(=O)c1ccccc1` as the compound, how does the activity change, negative = cytotoxicity read?
Answer: inactive

Question: With `NC(=S)c1ccc(OCCCc2ccccc2)cc1` as the compound, how does the activity change, negative = cytotoxicity read?
Answer: inactive

Question: With `O=C1c2cccc(OCc3ccc(F)cc3)c2CCN1Cc1ccccc1` as the compound, how does the activity change, negative = cytotoxicity read?
Answer: inactive

Question: For `C[C@@]12C(=O)N(CCc3c[nH]c4ccccc34)CC(=O)N1[C@H]1c3ccccc3OC[C@@H]1[C@@H]2c1ccccc1`, which activity change, negative = cytotoxicity is on record?
Answer: inactive

Question: Which activity change, negative = cytotoxicity does the source give for `C[C@@]12C(=O)N(CC3CCCO3)CC(=O)N1[C@H]1c3cc(Cl)ccc3OC[C@@H]1[C@@H]2c1ccccc1` (some centres undefined) here?
Answer: inactive

Question: With `COC(=O)CCn1nnc(-c2ccc(C(C)C)cc2)n1` as the compound, how does the activity change, negative = cytotoxicity read?
Answer: inactive

Question: For `COCC(=O)Nc1ccc2c(c1)C(=O)N(C)[C@H]1CC[C@H](CC(=O)NC3CCCC3)O[C@H]1CO2`, which activity change, negative = cytotoxicity is on record?
Answer: inactive

Question: For `CC1=CC(C)(C)N(C(=O)c2ccccc2)c2ccc(C)cc21`, which activity change, negative = cytotoxicity is on record?
Answer: inactive

Question: For `COCC(=O)Nc1ccc2c(c1)C(=O)N(C)C[C@@H](OC)[C@@H](C)CN(C)[C@H](C)CO2`, which activity change, negative = cytotoxicity is on record?
Answer: inactive

Question: For `CCOC1=C2[C@@H](CN(S(=O)(=O)c3ccccc3C)[C@H]2c2ccc(Cl)cc2)[C@H]2C(=O)NC(=O)[C@H]2C1`, which activity change, negative = cytotoxicity is on record?
Answer: inactive

Question: For `Cc1sc2ncnc(N3CCC(C(=O)Nc4cc(S(C)(=O)=O)ccc4Cl)CC3)c2c1C`, which activity change, negative = cytotoxicity is on record?
Answer: inactive

Question: Which activity change, negative = cytotoxicity does the source give for `COC(=O)C1=C(C)N(CC2CC2)C(=O)N[C@H]1c1ccc(Br)cc1` here?
Answer: inactive

Question: With `O=C(NCc1ccco1)c1ccc(Cn2c(=O)c3sccc3n(Cc3cccc(F)c3)c2=O)cc1` as the compound, how does the activity change, negative = cytotoxicity read?
Answer: inactive

Question: Which activity change, negative = cytotoxicity does the source give for `CC[C@@]1(C(=O)OC)N[C@H](CN(C)C(=O)COc2ccccc2)[C@@H]2C(=O)N(Cc3ccccc3)C(=O)[C@@H]21` here?
Answer: inactive

Question: For `C[C@@H]1CN([C@@H](C)CO)C(=O)c2cc(C3=CCCC3)cnc2O[C@@H]1CN(C)Cc1ccc(C(=O)O)cc1`, which activity change, negative = cytotoxicity is on record?
Answer: inactive

Question: For `C[C@H]1CN([C@@H](C)CO)C(=O)Cc2cc(N(C)C)ccc2O[C@H]1CN(C)Cc1ccc(Cl)c(Cl)c1`, which activity change, negative = cytotoxicity is on record?
Answer: inactive

Question: With `C=C(C)c1cccc(C(C)(C)NC(=O)Nc2ccc(Cl)cn2)c1` as the compound, how does the activity change, negative = cytotoxicity read?
Answer: inactive

Question: For `O=C(NCc1ccccc1)c1ccc(C(=O)NCc2ccccc2)cc1`, which activity change, negative = cytotoxicity is on record?
Answer: inactive

Question: With `Cc1ncccc1C(=O)N1CCCC(C(=O)c2ccc3c4c(cccc24)CC3)C1` (centres undefined) as the compound, how does the activity change, negative = cytotoxicity read?
Answer: inactive

Question: Which activity change, negative = cytotoxicity does the source give for `CCOc1ccc(N(C)S(=O)(=O)c2cc(-c3cc(C)no3)ccc2C(C)C)cc1` here?
Answer: inactive

Question: Which activity change, negative = cytotoxicity does the source give for `COc1ccc(NC(=O)c2ccc(Cl)c(S(=O)(=O)N3CCc4ccccc4C3)c2)cn1` here?
Answer: inactive

Question: With `Cc1ccc(NC(=O)c2ccc(CN3CCc4ccccc4C3)cc2)cc1` as the compound, how does the activity change, negative = cytotoxicity read?
Answer: inactive

Question: Which activity change, negative = cytotoxicity does the source give for `Cc1ccc2c(c1)c1c3n2CCN(CCC#N)C3CCC1` (centres undefined) here?
Answer: inactive

Question: For `CC(CCc1ccco1)NC(=O)CCc1nnc2ccc(NCc3ccccc3Cl)nn12` (centres undefined), which activity change, negative = cytotoxicity is on record?
Answer: inactive

Question: For `Cc1ccc(S(=O)(=O)N2CCC(=O)N(CCOC(=O)Nc3cccc(Cl)c3)CC2)cc1`, which activity change, negative = cytotoxicity is on record?
Answer: inactive

Question: For `COc1ccc(C)cc1NC(=O)CCNS(=O)(=O)c1ccc2c(c1)CC(C)N2C(C)=O` (centres undefined), which activity change, negative = cytotoxicity is on record?
Answer: inactive

Question: For `COc1ccccc1Oc1ccc(S(=O)(=O)NCc2ccccn2)cc1`, which activity change, negative = cytotoxicity is on record?
Answer: inactive

Question: Which activity change, negative = cytotoxicity does the source give for `O=C(C[C@H]1C[C@@H]2c3cc(NC(=O)C4CCOCC4)ccc3O[C@@H]2[C@@H](CO)O1)NCc1ccccc1F` here?
Answer: inactive

Question: Which activity change, negative = cytotoxicity does the source give for `CC(C)CCN(N=O)[C@@H](Cc1ccccc1)CN(N=O)[C@@H](Cc1ccccc1)CN(C)N=O` here?
Answer: inactive

Question: For `COc1ccc(-c2cc(=O)oc3c(C)c(O)ccc23)cc1`, which activity change, negative = cytotoxicity is on record?
Answer: inactive
